SMILES strings stand for the structures. Active and inactive are the calls of the source. Unless noted, no stated cut-off is given here; in the data, active means inhibition above about 25%; inactive means the rest.

Among the data in PubChem BioAssay are inhibition values, retold here.

Assay [1] concerns the target Nuclear receptor coactivator 3 (Homo sapiens) (UniProt Q9Y6Q9). The assay can be described thus: NCOA3 GAL4-fusion reporter inhibition – cell-based, luminescence, quadruplicate, confirmation (AID 588792;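 active means mean inhibition over 43.08%, the solvent-only control mean plus 3 SD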;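 further: 0% = DMSO treated cells and 100% = gossypol at 36 µM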). Particulars: HEK293 GAL4-SRC3 luciferase reporter, at 3.6 µM, hits give high values. A general note: A reporter such as luciferase makes a cellular process visible.
Assay [2] deals with transactivating tegument protein VP16 (Human herpesvirus 1), Gal4-VP16 luciferase reporter. Kind of assay: repression of VP16-driven luciferase reporter – cell-based, luminescence, high throughput, counter-screen for SRC3 inhibitor project (AID 588794; in the data active means inhibition above about 30%). The note with it: mammalian cells, at 3.6 µM, hits give high values.
In assay [3] the target is Nuclear receptor coactivator 1 (Homo sapiens) (UniProt Q15788). The assay can be described thus: NCOA1 GAL4-fusion reporter inhibition – cell-based, luminescence, quadruplicate, confirmation (AID 588820;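 active means mean inhibition above 46.68%, the untreated control wells mean plus 3 SD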;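 further: 0% = DMSO wells and 100% = gossypol 36 µM treated wells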). The note with it: HEK293 GAL4-SRC1 luciferase reporter, at 3.6 µM, hits give high values.
Sequence of Nuclear receptor coactivator 1 (Homo sapiens) (Q15788 whole entry, looked up, the tested form may be a part): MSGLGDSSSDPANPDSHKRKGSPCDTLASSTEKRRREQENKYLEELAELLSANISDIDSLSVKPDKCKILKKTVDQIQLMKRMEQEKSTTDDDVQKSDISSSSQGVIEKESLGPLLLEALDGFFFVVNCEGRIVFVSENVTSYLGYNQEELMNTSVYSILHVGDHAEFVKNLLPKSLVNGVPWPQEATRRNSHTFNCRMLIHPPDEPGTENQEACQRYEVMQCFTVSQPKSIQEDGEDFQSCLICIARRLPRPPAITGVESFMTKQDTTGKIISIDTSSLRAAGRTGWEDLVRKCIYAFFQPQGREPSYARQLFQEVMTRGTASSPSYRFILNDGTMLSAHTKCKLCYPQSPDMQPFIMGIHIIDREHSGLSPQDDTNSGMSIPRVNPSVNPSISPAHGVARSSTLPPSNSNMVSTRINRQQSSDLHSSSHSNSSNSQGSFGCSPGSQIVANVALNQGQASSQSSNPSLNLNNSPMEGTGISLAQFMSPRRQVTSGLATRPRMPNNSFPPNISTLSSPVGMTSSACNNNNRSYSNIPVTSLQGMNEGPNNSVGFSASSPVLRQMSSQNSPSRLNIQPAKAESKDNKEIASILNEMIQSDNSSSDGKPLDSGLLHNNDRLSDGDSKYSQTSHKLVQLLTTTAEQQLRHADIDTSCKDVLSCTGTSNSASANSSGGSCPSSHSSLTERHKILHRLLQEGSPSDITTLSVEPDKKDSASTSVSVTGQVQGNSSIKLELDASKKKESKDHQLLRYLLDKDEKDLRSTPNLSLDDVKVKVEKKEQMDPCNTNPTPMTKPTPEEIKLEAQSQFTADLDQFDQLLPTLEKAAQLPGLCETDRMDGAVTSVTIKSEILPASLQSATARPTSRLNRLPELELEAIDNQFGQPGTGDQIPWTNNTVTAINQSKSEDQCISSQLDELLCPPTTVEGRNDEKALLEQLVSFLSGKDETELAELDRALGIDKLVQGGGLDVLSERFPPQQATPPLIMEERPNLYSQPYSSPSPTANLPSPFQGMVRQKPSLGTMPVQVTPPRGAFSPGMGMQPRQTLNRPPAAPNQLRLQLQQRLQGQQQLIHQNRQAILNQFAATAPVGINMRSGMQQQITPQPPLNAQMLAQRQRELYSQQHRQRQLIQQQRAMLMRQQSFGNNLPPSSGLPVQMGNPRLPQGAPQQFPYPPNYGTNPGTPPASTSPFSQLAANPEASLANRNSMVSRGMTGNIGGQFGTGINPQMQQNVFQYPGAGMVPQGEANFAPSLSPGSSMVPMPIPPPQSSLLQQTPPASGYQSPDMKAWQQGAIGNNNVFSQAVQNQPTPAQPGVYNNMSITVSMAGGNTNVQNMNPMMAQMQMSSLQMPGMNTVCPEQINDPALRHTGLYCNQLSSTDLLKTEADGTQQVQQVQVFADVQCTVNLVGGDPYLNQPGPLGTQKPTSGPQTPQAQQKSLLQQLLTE
A short description of assay [4]: repression of VP16-driven luciferase reporter – cell-based, luminescence, high throughput, counter-screen for SRC1 inhibitor project (AID 588824). Particulars: cell-based VP16 transactivation luciferase luminescence; at 3.6 µM; hits give high values.

Sequence of Nuclear receptor coactivator 3 (Homo sapiens) (Q9Y6Q9 whole entry, looked up, the tested form may be a part): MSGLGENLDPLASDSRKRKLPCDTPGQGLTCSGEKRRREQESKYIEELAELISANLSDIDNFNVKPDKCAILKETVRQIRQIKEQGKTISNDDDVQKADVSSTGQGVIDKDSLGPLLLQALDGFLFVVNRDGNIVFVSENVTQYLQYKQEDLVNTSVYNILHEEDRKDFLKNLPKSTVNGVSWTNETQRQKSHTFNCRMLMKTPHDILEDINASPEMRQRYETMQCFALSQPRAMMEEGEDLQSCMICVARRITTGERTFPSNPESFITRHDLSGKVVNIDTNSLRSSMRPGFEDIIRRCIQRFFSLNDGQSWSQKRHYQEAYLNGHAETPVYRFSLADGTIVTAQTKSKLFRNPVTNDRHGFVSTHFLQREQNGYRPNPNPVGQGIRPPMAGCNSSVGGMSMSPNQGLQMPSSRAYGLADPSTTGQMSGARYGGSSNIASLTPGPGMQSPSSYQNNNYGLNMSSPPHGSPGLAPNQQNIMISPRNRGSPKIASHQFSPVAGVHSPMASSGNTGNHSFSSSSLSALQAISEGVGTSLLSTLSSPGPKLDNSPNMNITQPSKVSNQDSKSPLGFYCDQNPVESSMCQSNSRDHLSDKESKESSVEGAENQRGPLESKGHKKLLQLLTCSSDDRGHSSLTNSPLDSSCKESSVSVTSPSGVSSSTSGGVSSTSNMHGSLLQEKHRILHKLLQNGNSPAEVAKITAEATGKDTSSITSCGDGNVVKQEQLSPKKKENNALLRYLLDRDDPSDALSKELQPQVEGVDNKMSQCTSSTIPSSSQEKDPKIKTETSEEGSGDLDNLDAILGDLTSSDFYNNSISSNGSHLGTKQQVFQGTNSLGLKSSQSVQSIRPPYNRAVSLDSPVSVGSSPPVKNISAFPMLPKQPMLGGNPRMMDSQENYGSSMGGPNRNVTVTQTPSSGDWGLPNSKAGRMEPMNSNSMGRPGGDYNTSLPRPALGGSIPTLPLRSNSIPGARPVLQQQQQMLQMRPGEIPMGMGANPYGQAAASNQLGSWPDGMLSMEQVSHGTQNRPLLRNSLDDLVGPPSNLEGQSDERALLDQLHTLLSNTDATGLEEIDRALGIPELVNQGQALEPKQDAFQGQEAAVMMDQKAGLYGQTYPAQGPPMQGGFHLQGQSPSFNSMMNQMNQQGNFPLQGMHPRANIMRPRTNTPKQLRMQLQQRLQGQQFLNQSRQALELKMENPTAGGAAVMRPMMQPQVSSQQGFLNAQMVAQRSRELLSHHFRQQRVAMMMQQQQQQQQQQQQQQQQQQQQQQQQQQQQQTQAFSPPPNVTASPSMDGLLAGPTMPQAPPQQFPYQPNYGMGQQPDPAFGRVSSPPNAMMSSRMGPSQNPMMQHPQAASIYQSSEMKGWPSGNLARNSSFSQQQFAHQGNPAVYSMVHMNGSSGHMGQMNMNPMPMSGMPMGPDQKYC

In general, inhibition refers to the drop in the measured response relative to a control, in per cent. As to `COc1cc(/C=C2\SC(N)=NC2=O)cc(OC)c1`, the inhibition is 20.4% (inactive) in assay [1], 27.3% (inactive) in assay [2], 34.7% (inactive) in assay [3] and 18.9% (inactive) in assay [4].
The matching figures for `CN1CC(=O)N2C(c3ccc(Cl)cc3)c3[nH]c4ccccc4c3C[C@H]2C1=O` (stereo partly specified): 41.6% (inactive), 29.5% (active), 25% (inactive) and 33.9% (active).
Turning to `CCCS(=O)(=O)Nc1ccc(Nc2c3ccccc3nc3ccccc23)c(OC)c1`, the inhibition in assay [1] was 64.2% (active); in assay [2], 17.1% (inactive); in assay [3] it was 56.8% (active); in assay [4] it was 2.6% (inactive).
The matching figures for `COc1ccc2cc3c(N)nn(C(=O)c4ccc(Cl)c([N+](=O)[O-])c4)c3nc2c1`: 70.2% (active), 39.4% (active), 56.7% (active) and 36.5% (active).
The matching figures for `Cc1nn(Cc2ccc(Cl)cc2)c(C)c1NC(=O)c1cc(-c2ccc3c(c2)OCO3)on1`: 15.2% (inactive), 50.3% (active), 29.5% (inactive) and 54.1% (active).
With `Cc1csc(CNc2ncnc3ccc(-c4ccoc4)cc23)c1`, the inhibition was 52.7% (active) in assay [1], 47.6% (active) in assay [2], 48% (active) in assay [3] and 44.5% (active) in assay [4].
Taken in the same sequence, the figures for `CC(=O)c1c(C)oc2ccc(N(C(C)=O)S(=O)(=O)c3cccc4cccnc34)cc12` were 15.2% (inactive), 21.9% (inactive), 6.31% (inactive) and 18.4% (inactive).
The matching figures for `COc1ccc(NS(=O)(=O)c2ccc(NC(=O)c3ccc(N(C)S(C)(=O)=O)cc3)cc2)c(OC)c1`: 12.3% (inactive), 37% (active), -6.59% (inactive) and 36.6% (active).
The matching figures for `CCCCCCCCCCCCCCCCCCNc1ccn(C2OC(COP(=O)(O)OCC3OC(n4cc(F)c(=O)[nH]c4=O)CC3O)C(O)C2O)c(=O)n1` (stereo unspecified): 52.3% (active), 38.7% (active), 51% (active) and 31.2% (active).
On to `Nc1nc(CCl)nc(Nc2cccc3ccccc23)n1`, for which the inhibition in assay [1] was 42.7% (inactive); in assay [2], 15.4% (inactive); in assay [3] it was 16.1% (inactive); in assay [4], 18.8% (inactive).
Taken in the same sequence, the figures for `CC(C)(C)NC(=O)C(c1ccncc1)N(Cc1cccs1)C(=O)Cn1nnc(-c2ccc(F)cc2)n1` (stereo unspecified) were 59.4% (active), 35% (active), 43% (inactive) and 29.1% (active).
Take `CC(C)(C)c1nnc(N/N=C/c2ccccc2O)n(N)c1=O`: the inhibition was 80.1% (active) in assay [1], 76.7% (active) in assay [2], 74.4% (active) in assay [3] and 76.2% (active) in assay [4].
Take `Nc1ccn([C@@H]2O[C@H](CO)[C@@H](O)C2O)c(=O)n1` (stereo partly specified): the inhibition in assay [1] was 33.8% (inactive); in assay [2] it was 30.9% (active); in assay [3] it was 32.5% (inactive); in assay [4], 19.4% (inactive).
As for `CN1CCN(c2ncnc3scc(-c4ccccc4Cl)c23)CC1`, the inhibition in assay [1] was 59.6% (active); in assay [2], 41.5% (active); in assay [3] it was 55.4% (active); in assay [4] it was 44.3% (active).
As to `CC(=O)N(C)C1=C(N2CCOCC2)C(=O)c2ccccc2C1=O`, the inhibition is -0.07% (inactive) in assay [1], 35.7% (active) in assay [2], 14.2% (inactive) in assay [3] and 21.9% (inactive) in assay [4].
Taken in the same sequence, the figures for `C/C(=N\NC(=O)c1nnn(-c2nonc2N)c1-c1ccccc1)c1ccccc1O` were 49.2% (active), 44.6% (active), 60.8% (active) and 40.6% (active).
The matching figures for `C(=Cc1cnc2ccccc2n1)c1ccc2c(c1)OCO2`: 58.3% (active), 25.1% (inactive), -41.3% (inactive) and 21.3% (inactive).
For the compound `CN(C)c1ccc(CNC(=O)CCNS(=O)(=O)c2cc(Br)cnc2N)cc1`, the inhibition was 31.5% (inactive) in assay [1], 19.3% (inactive) in assay [2], 8.5% (inactive) in assay [3] and 20.7% (inactive) in assay [4].
`COc1ccc(O)c(/C=N/NC(=O)c2c(C)nnn2-c2nonc2N)c1`: the inhibition in assay [1] is 25.4% (inactive); in assay [2] it was 19.7% (inactive); in assay [3], 14.4% (inactive); in assay [4], 12% (inactive).
The matching figures for `CCCCOC(=O)c1[nH]c2c(c1C)C(=O)CC(c1cc(OC)c(OC)c(OC)c1)C2` (stereo unspecified): 8.2% (inactive), 28% (inactive), -1.5% (inactive) and 32.1% (active).
Taken in the same sequence, the figures for `Cc1oc2c(Cl)c(Cl)c(O)c(CN(C)C)c2c1C(=O)c1ccc(Cl)cc1` were 44.1% (active), 26.1% (inactive), 44.2% (inactive) and 33.1% (active).
As to `C/C(=N\Nc1ccc2nncn2n1)c1ccccn1`, the inhibition in assay [1] was 70.3% (active); in assay [2] it was 65.5% (active); in assay [3], 62% (active); in assay [4], 56.6% (active).
`Cc1cccc(CNc2ncnc3ccc(-c4ccoc4)cc23)c1`: the inhibition in assay [1] was 47% (active); in assay [2] it was 40.7% (active); in assay [3], 45.1% (inactive); in assay [4] it was 46% (active).
Taken in the same sequence, the figures for `CCN(CC)CCNc1ccc(C)c2sc3ccc(O)cc3c(=O)c12` were 41.5% (inactive), 34.1% (active), 50% (active) and 31.8% (active).
